The values that follow come from PubChem BioAssay.

Structures are written as SMILES. Activity calls are given as the source filed them.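 The calls were made as follows, unless noted: active = compound that reduces growth-factor-driven endothelial tube area in a mixed cell culture, no cutoff stated; inactive = the rest.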

The nature of assay [1]: stimulators of nuclear beta-catenin in C2C12, primary screen, imaging, WNT3A-conditioned medium, mouse C2C12, NPC library (AID 1117326; in the data active = nuclear beta-catenin stimulation mostly above about 4.2%, no sharp cut-off; inactive = mostly below about 10%; also: reference of the scale not given here). Particulars: stronger effect = higher value.
The nature of assay [2]: stimulators of insulin release from INS-1E, primary screen, cell-based, 5 mM glucose, NPC library (AID 1117329;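 active = compound raises insulin release from rat beta cells at 5 mM glucose, no numeric limit stated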; also: reference of the scale not given here). Particulars: rat INS-1E insulin secretion, at 10 µM, stronger effect = higher value.
A short description of assay [3]: growth inhibition of GSK3B-pretreated HCT116 cells – cell-based, CellTiter-Glo, 0.2 to 20 µM (AID 1117336;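 active = compounds lowering colon cancer cell viability after pretreatment blocking the GSK3B kinase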). The settings on record: HCT116 viability after GSK3B inhibitor, at 20 µM, stronger effect = higher value. For orientation: ATP-based viability assays read luminescence as a measure of living cells.
The nature of assay [4]: inhibition of endothelial tube formation, primary screen, imaging, VEGF stimulated, CD31 staining, tube area, NPC library (AID 1117340). The settings on record: VEGF-stimulated ADSC/ECFC co-culture, at 10 µM, stronger effect = higher value.
Assay [5] is described as follows: glucagon-like peptide 1 release enhancers, primary assay, NCI-H716 cell line, NPC library (AID 1117341;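 active = compound raises GLP1 secretion from the human gut endocrine cells, with no numeric limit stated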; also: reference of the scale not given here). Particulars: NCI-H716 cells, at 10 µM, stronger effect = higher value.
A short description of assay [6]: HCT116 colon cancer cell growth inhibition, primary screen, CellTiter-Glo luminescence, NPC library (AID 1117342;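 active = compounds that lower survival of HCT116 colon cancer cells in the luminescence readout, no numeric limit stated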). Particulars: at 20 µM (top of the series).
Assay [7] can be described thus: CellTiter-Glo luminescent readout of SW480 viability loss, NPC library primary (AID 1117343;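 active = compounds that lower viability of the colon cancer cells in the luminescence readout, with no numeric limit stated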). Particulars: CellTiter-Glo luminescence; at 20 µM (top of the series).
A short description of assay [8]: decreased DLD-1 cellular survival, CellTiter-Glo luminescent readout, NPC compound collection, primary HTS (AID 1117346;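 active = compounds that lower survival of DLD-1 colon cancer cells in the luminescence readout, no cutoff given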). Particulars: DLD-1 viability, CellTiter-Glo luminescence; at 20 µM (top of the series).

Regarding `O=C(N/N=C/c1ccccc1O)c1ccncc1`, the nuclear beta-catenin stimulation in assay [1] (at 10 µM) is 32.2% (inactive); in assay [1] (stimulation, at 2 µM) it was 11.1%. The insulin secretion stimulation in assay [2] was -1.6% (inactive). For the same compound, the viability decrease in assay [3] is 94.3% (active). Besides, the tube area decrease in assay [4] was 86.7% (active). For the same compound, the GLP1 secretion stimulation in assay [5] was 2.1% (inactive). The inhibition of viability in assay [6] was 88.7% (active). The viability decrease (inhibition) in assay [7] was 106% (active); in assay [8] it was 57.8% (active).

For `NCC[C@H](O)C(=O)N[C@@H]1C[C@H](N)[C@@H](O[C@H]2O[C@H](CN)[C@@H](O)[C@H](O)[C@@H]2O)[C@H](O)[C@@H]1O[C@H]1O[C@H](CO)[C@@H](O)[C@H](N)[C@@H]1O`, the nuclear beta-catenin stimulation in assay [1] (at 10 µM) was 0.4% (inactive); in assay [1] (stimulation, at 2 µM), -1.1%. Further, the insulin secretion stimulation in assay [2] is 1.1% (inactive). Also, the viability decrease in assay [3] was -9.3% (inactive). For the same compound, in assay [4], the tube area decrease is -7.9% (inactive). In addition, the GLP1 secretion stimulation in assay [5] is 0.5% (inactive). Further, the inhibition of viability in assay [6] is -2.7% (inactive). Besides, the viability decrease (inhibition) in assay [7] was -3.7% (inactive); in assay [8], 0.5% (inactive).

As to `Cc1ccc(/C=N/n2c(-c3ccccc3)csc2=S)cc1`, the nuclear beta-catenin stimulation was 1.7% (inactive) in assay [1] (at 10 µM) and -0.8% in assay [1] (stimulation, at 2 µM). Also, the insulin secretion stimulation in assay [2] was 5% (inactive). Further, the viability decrease in assay [3] was 50.3% (active). Also, in assay [4], the tube area decrease is 18.4% (inactive). In addition, the GLP1 secretion stimulation in assay [5] was 0.3% (inactive). Also, the inhibition of viability in assay [6] was 16.7% (inactive). Also, the viability decrease (inhibition) in assay [7] was 56% (active); in assay [8] it was 37.1% (inactive).

`Cc1ccc(O)c2ncccc12`: the nuclear beta-catenin stimulation was 30.3% (inactive) in assay [1] (at 10 µM) and 2.4% in assay [1] (stimulation, at 2 µM). Also, in assay [2], the insulin secretion stimulation is -2% (inactive). Besides, the viability decrease in assay [3] was 16.6% (inactive). Besides, the tube area decrease in assay [4] was 5.7% (inactive). In addition, the GLP1 secretion stimulation in assay [5] is 2.8% (inactive). Further, the inhibition of viability in assay [6] is 33% (inactive). For the same compound, the viability decrease (inhibition) was 27% (inactive) in assay [7] and 4.9% (inactive) in assay [8].

Consider `CCC(=C(CC)c1ccc(OP(=O)(O)O)cc1)c1ccc(OP(=O)(O)O)cc1`, for which the nuclear beta-catenin stimulation was -1.3% (inactive) in assay [1] (at 10 µM) and 1.7% in assay [1] (stimulation, at 2 µM). Besides, the insulin secretion stimulation in assay [2] was -1.8% (inactive). Besides, the viability decrease in assay [3] is -26.4% (inactive). The tube area decrease in assay [4] was 3.7% (inactive). Also, the GLP1 secretion stimulation in assay [5] is -1.8% (inactive). In addition, the inhibition of viability in assay [6] was -0.4% (inactive). Further, the viability decrease (inhibition) in assay [7] is -2.6% (inactive); in assay [8], 10.2% (inactive).

For the compound `Nc1ccc(C(=O)N2CC3CC(CN(Cc4ccccc4)C3)C2)cc1`, the nuclear beta-catenin stimulation is 3.2% (inactive) in assay [1] (at 10 µM) and 0.5% in assay [1] (stimulation, at 2 µM). For the same compound, the insulin secretion stimulation in assay [2] was 0.1% (inactive). Moreover, the viability decrease in assay [3] is 1.2% (inactive). Also, the tube area decrease in assay [4] was -12.8% (inactive). The GLP1 secretion stimulation in assay [5] was 1.7% (inactive). The inhibition of viability in assay [6] was 23.2% (inactive). Moreover, the viability decrease (inhibition) was 9.4% (inactive) in assay [7] and 7.3% (inactive) in assay [8].

Consider `Cn1c(=O)c2[nH]c(Br)nc2n(C)c1=O`, for which the nuclear beta-catenin stimulation in assay [1] (at 10 µM) is 0.6% (inactive); in assay [1] (stimulation, at 2 µM) it was 2%. The insulin secretion stimulation in assay [2] was 0.9% (inactive). For the same compound, in assay [3], the viability decrease is 2.55% (inactive). The tube area decrease in assay [4] is 10.2% (inactive). In addition, in assay [5], the GLP1 secretion stimulation is 1.1% (inactive). The inhibition of viability in assay [6] was -3.7% (inactive). For the same compound, the viability decrease (inhibition) is -17.4% (inactive) in assay [7] and -0.15% (inactive) in assay [8].

On to `OCC(O)CS` (centres undefined), for which the nuclear beta-catenin stimulation was -0.5% (inactive) in assay [1] (at 10 µM) and 0.8% in assay [1] (stimulation, at 2 µM). Also, the insulin secretion stimulation in assay [2] is 0.7% (inactive). For the same compound, the viability decrease in assay [3] was -84.2% (inactive). Moreover, in assay [4], the tube area decrease was 27.8% (inactive). Also, the GLP1 secretion stimulation in assay [5] was 0.4% (inactive). The inhibition of viability in assay [6] is 6.77% (inactive). In addition, the viability decrease (inhibition) was -24% (inactive) in assay [7] and -8.2% (inactive) in assay [8].

Consider `Cc1onc(-c2ccccc2)c1C(=O)Cl`, for which the nuclear beta-catenin stimulation in assay [1] (at 10 µM) is 0% (inactive); in assay [1] (stimulation, at 2 µM) it was -1.4%. For the same compound, the insulin secretion stimulation in assay [2] is 2.75% (inactive). Also, the viability decrease in assay [3] is 0.5% (inactive). Also, the tube area decrease in assay [4] is -12.1% (inactive). Besides, the GLP1 secretion stimulation in assay [5] is 1.7% (inactive). The inhibition of viability in assay [6] is 1.8% (inactive). Also, the viability decrease (inhibition) in assay [7] was -5.7% (inactive); in assay [8] it was -12.5% (inactive).

`Cc1nc(C2CCCCC2)c(-c2ccc(S(N)(=O)=O)c(F)c2)o1`: the nuclear beta-catenin stimulation was 2.5% (inactive) in assay [1] (at 10 µM) and 4.1% in assay [1] (stimulation, at 2 µM). Moreover, the insulin secretion stimulation in assay [2] is 1.4% (inactive). The viability decrease in assay [3] is 21% (inactive). In assay [4], the tube area decrease was 24% (inactive). The GLP1 secretion stimulation in assay [5] is 1.8% (inactive). The inhibition of viability in assay [6] was -0.63% (inactive). Also, the values for the viability decrease (inhibition) in assay [7] and in assay [8] were 6.3% (inactive) and 3.1% (inactive), respectively.

For the compound `CSCC[C@H](N)C(=O)O`, the nuclear beta-catenin stimulation in assay [1] (at 10 µM) is 1.9% (inactive); in assay [1] (stimulation, at 2 µM) it was 1.3%. In addition, the insulin secretion stimulation in assay [2] is 0.5% (inactive). The viability decrease in assay [3] was -8.1% (inactive). Also, the tube area decrease in assay [4] is 2.3% (inactive). Besides, the GLP1 secretion stimulation in assay [5] was -2.6% (inactive). In assay [6], the inhibition of viability was 0.5% (inactive). Also, the viability decrease (inhibition) in assay [7] is 0.4% (inactive); in assay [8], -6% (inactive).

On to `CCc1ccc(C(=O)C(C)CN2CCCCC2)cc1` (centres undefined), for which the nuclear beta-catenin stimulation in assay [1] (at 10 µM) is -0.3% (inactive); in assay [1] (stimulation, at 2 µM), -0.1%. In addition, the insulin secretion stimulation in assay [2] was 14.3% (inactive). Moreover, the viability decrease in assay [3] was -4.9% (inactive). In addition, the tube area decrease in assay [4] is -30.1% (inactive). Further, in assay [5], the GLP1 secretion stimulation is -1.5% (inactive). In addition, in assay [6], the inhibition of viability is 19.2% (inactive). Moreover, the viability decrease (inhibition) in assay [7] is 7.4% (inactive); in assay [8], -0.2% (inactive).

As to `CC(=O)OCC(=O)Nc1cc(C#N)cc(NC(=O)COC(C)=O)c1Cl`, the nuclear beta-catenin stimulation in assay [1] (at 10 µM) is -0.4% (inactive); in assay [1] (stimulation, at 2 µM), -1.4%. Further, the insulin secretion stimulation in assay [2] was 4% (inactive). Besides, the viability decrease in assay [3] is -0.6% (inactive). Also, the tube area decrease in assay [4] was -12.8% (inactive). Also, in assay [5], the GLP1 secretion stimulation is 3.3% (inactive). Also, the inhibition of viability in assay [6] was 0.9% (inactive). For the same compound, the viability decrease (inhibition) in assay [7] was -20.3% (inactive); in assay [8] it was 1.6% (inactive).

With `COc1ccc(/C(C)=C/C(=O)O)c(OC)c1`, the nuclear beta-catenin stimulation in assay [1] (at 10 µM) is 1.2% (inactive); in assay [1] (stimulation, at 2 µM), 0.1%. The insulin secretion stimulation in assay [2] is -0.4% (inactive). In assay [3], the viability decrease was 10.1% (inactive). The tube area decrease in assay [4] was -9.3% (inactive). Also, the GLP1 secretion stimulation in assay [5] is 1.3% (inactive). For the same compound, in assay [6], the inhibition of viability is -0.3% (inactive). Moreover, the viability decrease (inhibition) was -19.9% (inactive) in assay [7] and -10.1% (inactive) in assay [8].

In the case of `O=C(Nc1ccc(Cl)cc1)Nc1ccc(Cl)c(C(F)(F)F)c1`, the nuclear beta-catenin stimulation in assay [1] (at 10 µM) is 25.5% (inactive); in assay [1] (stimulation, at 2 µM), -0.2%. Also, the insulin secretion stimulation in assay [2] was -0.8% (inactive). The viability decrease in assay [3] was 99.4% (active). For the same compound, the tube area decrease in assay [4] was 108% (active). The GLP1 secretion stimulation in assay [5] was -3.9% (inactive). Moreover, the inhibition of viability in assay [6] was 99.3% (active). For the same compound, the viability decrease (inhibition) in assay [7] and in assay [8] was 102% (active) throughout.

Turning to `COc1ccc([C@@H]2Sc3ccccc3NC(=O)[C@@H]2O)cc1`, the nuclear beta-catenin stimulation is 7.8% (inactive) in assay [1] (at 10 µM) and 0.6% in assay [1] (stimulation, at 2 µM). In assay [2], the insulin secretion stimulation was 2.8% (inactive). Further, the viability decrease in assay [3] is 77.6% (active). In assay [4], the tube area decrease is 57.7% (active). The GLP1 secretion stimulation in assay [5] is 2.6% (inactive). In assay [6], the inhibition of viability is 96.6% (active). Moreover, the results for the viability decrease (inhibition) in assay [7] and in assay [8] were 87.2% (active) and 67.4% (active), respectively.
